{
  "source": "PubChem BioAssay (NCI)",
  "note": "This is part of a sample that, as a whole, favours compounds with a hit. Of some 83,000 tested, about 20% had one in any assay.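 The endpoint reported here, percent growth, reads 100 for growth as untreated, 0 for no net growth and -100 for all cells dead.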 Active and inactive are the calls of the source.",
  "data": [
    {"test_system": "COLO 205 colon", "assay": "NCI-60 one-dose screen, 48 h (100 = growth as untreated, 0 = no growth, -100 = all killed)", "conditions": "10 µM unless noted", "experimental": "Cells are grown in 96 well plates and exposed to the test compound for 48 hours. Compounds are tested at a single concentration, which is 10^-5 M for most compounds. The reported endpoint is percent growth (GI% or GIPRCNT), where numbers from 0 - 100% represent growth inhibition, and numbers from -100% - 0 represent cell death. For example, a value of 40 represents 60% growth inhibition. A value of 0 means no net growth occurred over the course of the experiment. A value of -40 indicates 40% of cells at the beginning of the experiment died by the end of the experiment. A value of -100 means all cells are dead at the end of the experiment.\nNCI-60 Human Tumor Cell Lines Screen was performed using the standard one-dose NCI protocol, which is described in more detail at https://dtp.cancer.gov/discovery_development/nci-60/default.htm.\nCompounds with GIPRCNT values below 10 were considered active. Activity score was based on GIPRCNT using the following formula: […]\nScore is 0 for GIPRCNT values of 100 or above, 50 for GIPRCNT values of 0, and 100 for GIPRCNT values of -100.", "values": [
      {"smiles": "Cc1ccc(-c2cc(-c3nnc(SCC(=O)c4ccccc4)o3)c3ccccc3n2)cc1", "growth": "111% (inactive)"},
      {"smiles": "C=CCn1c(SCC(=O)Nc2ccc(C(=O)/C=C/c3cc(OC)c(OC)c(OC)c3)cc2)nnc1-c1ccc(OC)cc1", "growth": "-7.79% (active)"},
      {"smiles": "COc1ccc2c(c1)C(=O)/C(=C/c1ccc(OCC(=O)c3ccc(Cl)cc3)cc1)O2", "growth": "123% (inactive)"},
      {"smiles": "CCC1S/C(=N\\N=C(/C)c2cc3ccccc3o2)N(c2ccccc2)C1=O", "note": "(stereo not given)", "growth": "123% (inactive)"},
      {"smiles": "COc1ccc(NC(=O)Nc2ccc(-c3ccc(OC)c(OC)c3)nc2C)cc1", "growth": "91.9% (inactive)"},
      {"smiles": "Cc1c(NC(=O)c2sc3nc4c(cc3c2N)CN(Cc2ccccc2)CC4)cccc1C(F)(F)F", "growth": "21.6% (inactive)"},
      {"smiles": "CC(C)CNCC(=O)Nc1ccc(Cc2ccc(NC(=O)CNCC(C)C)cc2)cc1", "growth": "53.8% (inactive)"},
      {"smiles": "Cc1ccc[n+](CC(=O)c2cccc3ccccc23)c1", "growth": "101% (inactive)"},
      {"smiles": "O=C(NCCNc1nccc(-c2c(-c3cccc(O)c3)nc3sccn23)n1)Nc1cc(C(F)(F)F)cc(C(F)(F)F)c1", "growth": "45.1% (inactive)"},
      {"smiles": "COc1ccc(OCC(O)CN2CCN(c3ccc(Cl)cc3)CC2)cc1", "note": "(stereo not given)", "growth": "95.7% (inactive)"},
      {"smiles": "COc1ccc(Cn2cc(COc3ccc4c5ccnc(C)c5n(CCCc5ccccc5)c4c3)nn2)cc1", "growth": "69.2% (inactive)"},
      {"smiles": "CCn1c(SCC(=O)c2ccc(Br)cc2)nnc1-c1cc2c([nH]c3ccccc32)c(-c2cccc(O)c2)n1", "growth": "108% (inactive)"},
      {"smiles": "CCCCC(=O)Nc1nc2ccc(SCCC)cc2s1", "growth": "51.6% (inactive)"},
      {"smiles": "COC(=O)c1oc2c(C(C)=O)c(OCCN3CCCCC3)ccc2c1C", "growth": "130% (inactive)"},
      {"smiles": "COc1cc(-c2nc3ccccc3s2)ccc1OCc1nc2n(n1)S(=O)(=O)c1ccccc1N2c1ccccc1", "growth": "113% (inactive)"},
      {"smiles": "COc1ccc(Cl)cc1NC(=O)c1cc2c([nH]1)-c1nc(NC(=O)C(C)C)sc1CC2", "growth": "102% (inactive)"},
      {"smiles": "C[C@H]1C=C(C[C@@H](O)CCCCCCCCCC[C@@H](O)[C@H]2CCC(=O)O2)C(=O)O1", "growth": "92.5% (inactive)"},
      {"smiles": "CC(NCCC(c1ccccc1)c1ccccc1)c1ccccc1", "note": "(stereo not given)", "growth": "-54.9% (active)"},
      {"smiles": "CCCCCC/C=N/Nc1ccc([N+](=O)[O-])cn1", "growth": "98% (inactive)"},
      {"smiles": "Cc1ccc2c(c1)Nc1ccc(C)cc1C2(C)C", "growth": "84.3% (inactive)"},
      {"smiles": "CS(=O)(=O)Nc1cccc(-c2ccc3ncnc(Nc4ccc(F)c(Cl)c4)c3c2)c1", "growth": "-33.3% (active)"},
      {"smiles": "C#C[C@@]1(O)[C@@H](CO)O[C@@H](n2cc(Br)c3c(Cl)ccnc32)[C@@H]1O", "growth": "17.2% (inactive)"},
      {"smiles": "C=CCn1c(SCC(=O)Nc2ccc(/C(C)=N\\O)cc2)nnc1-c1cc(-c2ccc(OC)cc2)nc2ccccc12", "growth": "19.2% (inactive)"},
      {"smiles": "O=C(NCCNc1nccc(-c2c(-c3cccc(O)c3)nc3sccn23)n1)c1cccc(C(F)(F)F)c1", "growth": "71.1% (inactive)"},
      {"smiles": "COc1ccc(-c2[nH]c3ccccc3c2/C=C(\\C#N)S(=O)(=O)c2ccccc2)cc1", "growth": "-39.4% (active)"},
      {"smiles": "CCOc1ccc(Cc2nccc3cc(OCC)c(OCC)cc23)cc1OCC", "growth": "76.2% (inactive)"},
      {"smiles": "O=C1c2ccccc2C(=O)c2c(NCCN=Cc3c(O)ccc4ccccc34)cccc21", "growth": "85.3% (inactive)"},
      {"smiles": "O=C(O)c1cc2ccccc2cc1Nc1ccccc1", "growth": "122% (inactive)"},
      {"smiles": "O=C(c1cc(-c2ccc(Cl)cc2)nc2ccccc12)N1N=C(c2ccccc2)CC1c1cc(-c2ccccc2)nn1-c1ccccc1", "note": "(stereo not given)", "growth": "84.9% (inactive)"},
      {"smiles": "CN(C)CC/C=C1\\c2ccccc2Sc2ccc(Cl)cc21", "growth": "-40.1% (active)"},
      {"smiles": "COc1cc(NS(C)(=O)=O)ccc1Cc1c2ccccc2nc2ccccc12", "growth": "29.8% (inactive)"},
      {"smiles": "COc1cc(/C=C\\c2cc(/C=C\\c3ccc(O)c(OC)c3)n(C(=O)CNc3ccccc3OC)n2)ccc1O", "growth": "107% (inactive)"},
      {"smiles": "O=C1CCC(c2c(O)cc(O)c3c(=O)c(O)c(-c4ccc(O)c(O)c4)oc23)N1", "note": "(stereo not given)", "growth": "112% (inactive)"},
      {"smiles": "CCCCn1c(-c2cccc(OC)c2)nc2cc(OC)c(OC)cc2c1=O", "growth": "117% (inactive)"},
      {"smiles": "O=S(=O)(Nc1cccc2cc(OS(=O)(=O)c3ccccc3)ccc12)c1ccccc1", "growth": "51.9% (inactive)"},
      {"smiles": "Cc1cc(SCc2ccc(Cl)cc2Cl)nc(SCc2ccc(Cl)cc2Cl)n1", "growth": "113% (inactive)"},
      {"smiles": "CC(C)(C)C(=O)Nc1nc2c(s1)CCc1ccn(S(=O)(=O)c3ccccc3)c1-2", "growth": "112% (inactive)"},
      {"smiles": "O=C(Nc1ccc(-n2cc(-c3ccncc3)c(-c3ccc(O)c(Cl)c3)n2)cc1)Nc1cc(C(F)(F)F)cc(C(F)(F)F)c1", "growth": "28.6% (inactive)"},
      {"smiles": "COc1ccc(-c2nn(-c3cccc(Cl)c3)cc2-c2cc(-c3ccc(Br)cc3)[nH]c(=O)c2C#N)cc1", "growth": "104% (inactive)"},
      {"smiles": "CC/C(=C(\\CC)c1ccc(OCCN(CC)CC)cc1)c1ccc(OCCN(CC)CC)cc1", "growth": "4.87% (active)"}
    ]}
  ]
}
